40 molecules from PubChem BioAssay (NCATS) can be followed below.

Inconclusive results are not listed. Where a call stands in place of a potency, no number is given. More than one record can exist for a structure, and the calls need not agree. The source made the active and inactive calls. Calls come from the whole dose curve; as a rule, active = well fitted inhibition curve with a large enough effect; inconclusive = small, poorly fitted or top-dose-only effect; inactive = no such curve, though single readings can be large or run the other way.
Potency is the fitted concentration of half-maximal effect.

This test in a line: Primary qHTS for small molecule stabilizers of the endoplasmic reticulum resident proteome: Secreted ER Calcium Modulated Protein (SERCaMP) assay (AID 1508630). To be noted: SH-SY5Y GLuc-SERCaMP (Gaussia luciferase released on ER calcium loss) secretion, thapsigargin, luminescence; series mostly up to 38.4 µM; activity change, negative = inhibition: at the top concentration. The text has this:
Assay Provider: Brandon K. Harvey Ph.D.
National Institute on Drug Abuse, National Institutes of Health, Baltimore, MD
Endoplasmic reticulum (ER) dysregulation is associated with human pathologies including neurodegenerative, cardiovascular, muscular, and diabetic conditions. Maintenance of ER calcium is critical for functions of the ER and its depletion can lead to loss of ER resident proteins, in a process termed exodosis. Therapeutic compounds capable of attenuating the redistribution of ER proteins under pathological conditions may slow or stop disease progression. To identify such compounds, we performed a quantitative high-throughput screen (qHTS) using the SERCaMP assay, which monitors secretion of ER resident proteins triggered by calcium depletion.
SERCaMP was initially developed as a reporter of ER calcium homeostasis using a Gaussia luciferase with a modified signal peptide and carboxy-terminus (GLuc-SERCaMP), modifications that confer secretion of the reporter in response to ER calcium depletion (Henderson et al., 2014). The assay was used to screen 9,501 compounds, including a collection of drugs approved by the FDA (US), EMA (EU), NHI (Japan), and HC (Canada) regulatory agencies (Huang et al., 2011). Since the SERCaMP reporter reflects the exodosis phenomenon (Trychta et al., 2018a), compounds identified in the screen have the potential to prevent exodosis by different mechanisms such as stabilizing ER calcium or augmenting ERS retrieval.
1. Henderson, M.J., Wires, E.S., Trychta, K.A., Richie, C.T., and Harvey, B.K. (2014). SERCaMP: a carboxy-terminal protein modification that enables monitoring of ER calcium homeostasis. Mol Biol Cell 25, 2828-2839.
2. Huang, R., Southall, N., Wang, Y., Yasgar, A., Shinn, P., Jadhav, A., Nguyen, D.T., and Austin, C.P. (2011). The NCGC pharmaceutical collection: a comprehensive resource of clinically approved drugs enabling repurposing and chemical genomics. Sci Transl Med 3, 80ps16.
3. Trychta, K.A., Back, S., Henderson, M.J., and Harvey, B.K. (2018a). KDEL Receptors Are Differentially Regulated to Maintain the ER Proteome under Calcium Deficiency. Cell Rep 25, 1829-1840 e1826.
SEQUENCE No. (1, 2, 3, etc.); […] (e.g., Cells, Incubation, Reagent, etc.); VALUE and DESCRIPTION.
1; Reagent; 5 uL; 1000 SH-SY5Y cells per wells
3; Compound; 23 nL; Control inhibitor / compound library
5; Reagent; 100 nM; Thapsigargin
7; Reagent; 1 uL; 0.5x coelenterazine
8; Detection; Luminescence; ViewLux imaging system
NOTES (numbers refer to sequence above)
1; SH-SY5Y human neuroblastoma cells stably expressing GLuc-SERCaMP (SH-SY5Y-GLuc-ASARTDL) cells were seeded in 1,536 well white tissue culture treated plates (Corning, Cat# 7464) in DMEM-high glucose-sodium pyruvate (ThermoFisher Scientific, Cat #10569) supplemented with 10% bovine growth serum (Hyclone), 10 U/ml penicillin (Gibco), 10 ug/ml streptomycin (Gibco), and 20 mM HEPES.
2; Assay plates were incubated for 5 hour at 37C in a humidified incubator containing 5% CO2.
3; qHTS libraries (23 nl, final concentrations of 1.53 uM, 7.67 uM, 38.3 uM) or controls (neutral control: DMSO, positive control: dantrolene) were added using a Kalypsis pin-tool Robotic System equipped with 1536 pinheads.
4; Cells were then incubated for 16 hours at 37C, 5% CO2.
5; Thapsigargin was added at 100 nM to deplete ER calcium stores.
6; Cells were incubated for 4 hour (37 °C, 5% CO2)
7; Gaussia luciferase in the medium was measured by adding 1 ul of 0.5x coelenterazine (final concentration 0.07x) prepared in Gaussia Luciferase Glow Assay Buffer (Pierce), without addition of the Cell Lysis Buffer Reagent.
8; Luminescence was measured using a ViewLux […] CCD imaging system (Perkin Elmer) equipped with clear filters. […] The same controls were also used for the calculation of the Z' factor, a measure of assay quality control, as previously described (Zhang et al., 1999). […]
A general note: In qHTS, concentration-response curves come from the screen itself.
`CCCCCCNC(=O)n1cc(F)c(=O)[nH]c1=O`: the Potency result was “inactive”.
Take `COc1ncnc(NS(=O)(=O)c2ccc(N)cc2)c1OC`: the Potency entry was “inactive”.
Same read-out and setting: next, `COc1cc2nc(N3CCCN(C)CC3)nc(NC3CCN(Cc4ccccc4)CC3)c2cc1OC`: “inactive”.
For `COc1ccc2cc3[n+](cc2c1OC)CCc1cc2c(cc1-3)OCO2`, the “activity change, negative = inhibition” value is -23.5% (inactive).
The same measure, in the same setting: as for `Cc1onc(-c2ccccc2Cl)c1C(=O)N[C@@H]1C(=O)N2[C@@H]1SC(C)(C)[C@@H]2C(=O)O`, the figure is 5.74% (inactive); as for `Clc1ccccc1CN1CCc2sccc2C1`, 103% (inactive).
On to `CCC(=O)O[C@]1(C(=O)SCF)[C@H](C)C[C@H]2[C@@H]3C[C@H](F)C4=CC(=O)C=C[C@]4(C)[C@@]3(F)[C@@H](O)C[C@@]21C`, for which the Potency entry is “inactive”.
Same read-out and setting: next, `CCN1CCCC1CNC(=O)c1cc(S(N)(=O)=O)ccc1OC` (stereo not given): “inactive”; `COC(=O)Nc1nc2ccc(Sc3ccccc3)cc2[nH]1`: “inactive”.
Same read-out and setting: as for `CNNCc1ccc(C(=O)NC(C)C)cc1`, the entry is “inactive”; as for `Cc1cccc(N(C)C(=S)Oc2ccc3ccccc3c2)c1`, “inactive”.
Same read-out and setting: as for `CO[C@@H]1[C@@H](OC(N)=O)[C@@H](O)[C@H](Oc2ccc3c(O)c(NC(=O)c4ccc(O)c(CC=C(C)C)c4)c(=O)oc3c2C)OC1(C)C`, the figure is 31.6 µM (active) and inactive; as for `O=C(O)CSCC(=O)NC1CCSC1=O` (stereo not given), “inactive”; as for `CCOCC(O)COc1ccc(NC(=O)CC[S+](C)C)cc1` (stereo not given), “inactive”.
For the molecule `CCN(CC)CCn1c(=O)c(Cc2ccc(OC)cc2)nc2ccccc21`, the “activity change, negative = inhibition” value was 17.1% (inactive).
For `Cc1noc(NS(=O)(=O)c2ccc(N)cc2)c1C`, the Potency entry was “inactive”.
On to `NC(=O)c1cccc(N)c1`, for which the Potency result was “inactive”.
Turning to `COc1ccccc1OCC(O)COC(N)=O` (stereo not given), the “activity change, negative = inhibition” value was 31% (inactive).
Regarding `Cc1ccnc2c1NC(=O)c1cccnc1N2C1CC1`, the Potency entry was “inactive”.
For the molecule `N[C@@H](Cc1ccc(O)c(O)c1)C(=O)O`, the “activity change, negative = inhibition” value is -28.8% (inactive).
The same measure, in the same setting: as for `CS(=O)(=O)c1ccc([C@@H](O)[C@@H](CO)NC(=O)C(Cl)Cl)cc1`, the figure is 232% (inactive).
On to `COCCCOc1cc(C[C@@H](C[C@H](N)[C@@H](O)C[C@H](C(=O)NCC(C)(C)C(N)=O)C(C)C)C(C)C)ccc1OC`, for which the Potency result is “inactive”.
Still for that read-out and setting: next, `CCc1c2c(nc3ccc(OC(=O)N4CCC(N5CCCCC5)CC4)cc13)-c1cc3c(c(=O)n1C2)COC(=O)[C@]3(O)CC`: “inactive”.
The same measure, in the same setting: as for `C[C@]12C=CC(=O)C=C1CC[C@@H]1[C@@H]2C(=O)C[C@@]2(C)[C@H]1CC[C@]2(O)C(=O)CO`, the entry is “inactive”; as for `COc1ccc(C(=O)CC(=O)c2ccc(C(C)(C)C)cc2)cc1`, “inactive”.
On to `CCN[C@H]1C[C@H](C)S(=O)(=O)c2sc(S(N)(=O)=O)cc21`, for which the “activity change, negative = inhibition” value was 2.1% (inactive).
Regarding `CNS(=O)(=O)CCc1ccc2[nH]cc(C3CCN(C)CC3)c2c1`, the Potency result is “inactive”.
As to `O=NN(CCCl)C(=O)NC1CCCCC1`, the “activity change, negative = inhibition” value is 0% (inactive).
`CNC1CCCN(c2c(F)cc3c(=O)c(C(=O)O)cn(C4CC4)c3c2OC)C1` (stereo not given): the Potency entry is “inactive”.
Same read-out and setting: as for `COC(c1ccccc1)(c1ccccc1)[C@H](Oc1nc(C)cc(C)n1)C(=O)O`, the entry is “inactive”; as for `CN(CCOc1ccc(CC2SC(=O)NC2=O)cc1)c1ccccn1` (stereo not given), “inactive”.
Still for that read-out and setting: as for `OCc1ccc(-c2nn(Cc3ccccc3)c3ccccc23)o1`, the entry is “inactive”; as for `C1CCC(C(CC2CCCCN2)C2CCCCC2)CC1` (stereo not given), “inactive”; as for `CCCN[C@H]1CCc2nc(N)sc2C1`, “inactive”.
The same measure, in the same setting: next, `CC(C)OC(=O)C(C(=O)OC(C)C)=C1SC=CS1`: “inactive”.
In the case of `NC(=O)c1cccnc1`, the “activity change, negative = inhibition” value is -4.39% (inactive).
For the molecule `NC1(c2ccc(-c3nc4ccn5c(=O)[nH]nc5c4cc3-c3ccccc3)cc2)CCC1`, the Potency result was “inactive”.
As for `O=C(O)C1CCCN(CCC=C(c2ccccc2)c2ccccc2)C1` (stereo not given), the Potency result is “inactive”.
Still for that read-out and setting: as for `CNS(=O)(=O)Cc1ccc2[nH]cc(CCN(C)C)c2c1`, the entry is “inactive”; as for `Nc1nc(N)c2nc(CNc3ccc(C(=O)NC(CCC(=O)O)C(=O)O)cc3)cnc2n1` (stereo not given), “inactive”.
